Assay results taken from the supplement of paper PMC10849652.
Of roughly 7,900 targets only a part is listed; those with a hit were picked by preference. About 0.6% of all pairs of compound and target were hits. Values without a mark were called inactive.

Sequence of UniProt Q02750 (Q02750 whole entry, looked up): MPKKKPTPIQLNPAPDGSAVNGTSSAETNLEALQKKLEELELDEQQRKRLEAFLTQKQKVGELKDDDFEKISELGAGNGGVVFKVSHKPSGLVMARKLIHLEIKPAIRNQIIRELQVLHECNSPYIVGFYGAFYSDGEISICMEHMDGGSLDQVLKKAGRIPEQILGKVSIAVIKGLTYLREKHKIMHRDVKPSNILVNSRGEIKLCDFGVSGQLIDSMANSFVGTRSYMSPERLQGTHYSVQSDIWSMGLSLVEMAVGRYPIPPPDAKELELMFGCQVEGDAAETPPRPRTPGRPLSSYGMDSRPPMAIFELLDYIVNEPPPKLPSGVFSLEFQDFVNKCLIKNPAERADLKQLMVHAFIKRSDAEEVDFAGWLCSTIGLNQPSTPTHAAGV
Sequence of UniProt P13473 (P13473 whole entry, looked up): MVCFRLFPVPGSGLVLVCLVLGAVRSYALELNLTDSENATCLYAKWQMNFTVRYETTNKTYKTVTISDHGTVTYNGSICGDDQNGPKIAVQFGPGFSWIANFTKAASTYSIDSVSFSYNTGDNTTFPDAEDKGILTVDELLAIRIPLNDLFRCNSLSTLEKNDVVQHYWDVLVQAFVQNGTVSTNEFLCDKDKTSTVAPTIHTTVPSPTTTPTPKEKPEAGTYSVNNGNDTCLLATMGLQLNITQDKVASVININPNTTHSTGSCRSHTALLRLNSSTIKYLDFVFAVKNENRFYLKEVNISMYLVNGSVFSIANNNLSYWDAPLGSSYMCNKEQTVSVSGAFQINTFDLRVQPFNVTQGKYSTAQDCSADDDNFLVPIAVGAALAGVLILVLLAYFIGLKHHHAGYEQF
Sequence of UniProt Q13422 (Q13422 whole entry, looked up): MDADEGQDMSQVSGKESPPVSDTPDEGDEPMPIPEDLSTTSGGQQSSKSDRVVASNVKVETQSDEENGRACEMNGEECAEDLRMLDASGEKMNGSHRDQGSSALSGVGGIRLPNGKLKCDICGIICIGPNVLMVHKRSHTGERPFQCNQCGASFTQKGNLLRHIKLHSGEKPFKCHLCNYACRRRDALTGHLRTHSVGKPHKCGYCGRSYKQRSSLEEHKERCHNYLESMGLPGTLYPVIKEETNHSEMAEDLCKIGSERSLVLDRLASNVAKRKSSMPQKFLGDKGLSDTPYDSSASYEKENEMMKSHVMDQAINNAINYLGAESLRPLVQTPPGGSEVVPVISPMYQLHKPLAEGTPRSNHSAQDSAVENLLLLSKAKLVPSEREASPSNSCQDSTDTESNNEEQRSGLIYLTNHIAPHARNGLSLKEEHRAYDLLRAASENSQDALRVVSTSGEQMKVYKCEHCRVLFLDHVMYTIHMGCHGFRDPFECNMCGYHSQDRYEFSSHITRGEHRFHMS
Sequence of UniProt Q03252 (Q03252 whole entry, looked up): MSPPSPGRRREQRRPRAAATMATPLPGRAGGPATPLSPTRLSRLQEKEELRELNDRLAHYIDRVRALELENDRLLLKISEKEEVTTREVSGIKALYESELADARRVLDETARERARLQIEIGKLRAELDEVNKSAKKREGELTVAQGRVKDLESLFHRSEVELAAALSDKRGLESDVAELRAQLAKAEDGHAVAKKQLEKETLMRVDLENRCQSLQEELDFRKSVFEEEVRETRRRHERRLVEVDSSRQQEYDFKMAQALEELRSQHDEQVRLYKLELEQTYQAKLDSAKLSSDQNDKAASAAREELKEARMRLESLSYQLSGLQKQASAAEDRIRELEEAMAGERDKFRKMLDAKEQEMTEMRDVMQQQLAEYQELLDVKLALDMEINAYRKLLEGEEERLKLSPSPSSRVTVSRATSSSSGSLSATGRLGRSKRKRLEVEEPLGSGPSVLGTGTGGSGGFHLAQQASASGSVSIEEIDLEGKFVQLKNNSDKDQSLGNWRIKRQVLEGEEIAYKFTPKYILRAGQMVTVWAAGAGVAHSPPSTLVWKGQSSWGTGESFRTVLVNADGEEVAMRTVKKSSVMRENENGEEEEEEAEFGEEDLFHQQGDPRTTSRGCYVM
Sequence of UniProt Q96GA3 (Q96GA3 whole entry, looked up): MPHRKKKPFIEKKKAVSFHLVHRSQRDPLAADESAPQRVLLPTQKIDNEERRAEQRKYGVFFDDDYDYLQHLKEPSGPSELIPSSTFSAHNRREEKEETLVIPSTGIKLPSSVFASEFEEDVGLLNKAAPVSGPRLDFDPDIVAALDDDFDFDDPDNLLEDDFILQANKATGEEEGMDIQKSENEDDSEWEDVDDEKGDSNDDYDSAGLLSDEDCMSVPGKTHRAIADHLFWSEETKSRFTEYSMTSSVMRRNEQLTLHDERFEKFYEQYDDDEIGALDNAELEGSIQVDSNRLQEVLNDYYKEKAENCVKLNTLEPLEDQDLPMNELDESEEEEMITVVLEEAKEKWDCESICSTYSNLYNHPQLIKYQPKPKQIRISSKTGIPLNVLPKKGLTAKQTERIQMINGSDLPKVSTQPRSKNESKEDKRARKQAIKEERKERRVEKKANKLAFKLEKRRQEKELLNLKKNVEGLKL
Sequence of UniProt P32019 (P32019 whole entry, looked up): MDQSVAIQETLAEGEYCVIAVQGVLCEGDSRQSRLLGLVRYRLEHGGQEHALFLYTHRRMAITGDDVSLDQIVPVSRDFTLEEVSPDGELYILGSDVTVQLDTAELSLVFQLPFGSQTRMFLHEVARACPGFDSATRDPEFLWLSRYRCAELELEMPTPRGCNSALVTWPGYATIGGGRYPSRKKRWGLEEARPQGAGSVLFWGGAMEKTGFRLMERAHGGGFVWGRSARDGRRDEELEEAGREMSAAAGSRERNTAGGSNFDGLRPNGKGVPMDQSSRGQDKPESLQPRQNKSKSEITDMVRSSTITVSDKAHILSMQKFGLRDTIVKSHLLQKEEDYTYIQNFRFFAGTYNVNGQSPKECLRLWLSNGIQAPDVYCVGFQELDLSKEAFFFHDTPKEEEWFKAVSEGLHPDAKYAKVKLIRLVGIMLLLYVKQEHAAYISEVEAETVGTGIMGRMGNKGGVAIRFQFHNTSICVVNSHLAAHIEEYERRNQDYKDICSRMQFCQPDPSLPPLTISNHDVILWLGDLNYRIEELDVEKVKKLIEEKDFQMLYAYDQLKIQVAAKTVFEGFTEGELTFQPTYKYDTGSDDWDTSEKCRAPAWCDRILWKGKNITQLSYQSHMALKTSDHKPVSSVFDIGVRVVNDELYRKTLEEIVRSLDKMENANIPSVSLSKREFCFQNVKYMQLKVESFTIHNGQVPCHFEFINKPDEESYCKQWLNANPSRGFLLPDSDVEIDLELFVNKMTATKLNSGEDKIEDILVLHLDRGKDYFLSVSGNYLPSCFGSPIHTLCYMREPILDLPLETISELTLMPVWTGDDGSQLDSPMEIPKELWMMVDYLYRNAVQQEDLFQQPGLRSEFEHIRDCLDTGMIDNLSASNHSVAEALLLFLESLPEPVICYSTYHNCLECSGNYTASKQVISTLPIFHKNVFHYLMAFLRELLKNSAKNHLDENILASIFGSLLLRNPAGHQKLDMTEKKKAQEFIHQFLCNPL
Sequence of UniProt Q9BY66 (Q9BY66 whole entry, looked up): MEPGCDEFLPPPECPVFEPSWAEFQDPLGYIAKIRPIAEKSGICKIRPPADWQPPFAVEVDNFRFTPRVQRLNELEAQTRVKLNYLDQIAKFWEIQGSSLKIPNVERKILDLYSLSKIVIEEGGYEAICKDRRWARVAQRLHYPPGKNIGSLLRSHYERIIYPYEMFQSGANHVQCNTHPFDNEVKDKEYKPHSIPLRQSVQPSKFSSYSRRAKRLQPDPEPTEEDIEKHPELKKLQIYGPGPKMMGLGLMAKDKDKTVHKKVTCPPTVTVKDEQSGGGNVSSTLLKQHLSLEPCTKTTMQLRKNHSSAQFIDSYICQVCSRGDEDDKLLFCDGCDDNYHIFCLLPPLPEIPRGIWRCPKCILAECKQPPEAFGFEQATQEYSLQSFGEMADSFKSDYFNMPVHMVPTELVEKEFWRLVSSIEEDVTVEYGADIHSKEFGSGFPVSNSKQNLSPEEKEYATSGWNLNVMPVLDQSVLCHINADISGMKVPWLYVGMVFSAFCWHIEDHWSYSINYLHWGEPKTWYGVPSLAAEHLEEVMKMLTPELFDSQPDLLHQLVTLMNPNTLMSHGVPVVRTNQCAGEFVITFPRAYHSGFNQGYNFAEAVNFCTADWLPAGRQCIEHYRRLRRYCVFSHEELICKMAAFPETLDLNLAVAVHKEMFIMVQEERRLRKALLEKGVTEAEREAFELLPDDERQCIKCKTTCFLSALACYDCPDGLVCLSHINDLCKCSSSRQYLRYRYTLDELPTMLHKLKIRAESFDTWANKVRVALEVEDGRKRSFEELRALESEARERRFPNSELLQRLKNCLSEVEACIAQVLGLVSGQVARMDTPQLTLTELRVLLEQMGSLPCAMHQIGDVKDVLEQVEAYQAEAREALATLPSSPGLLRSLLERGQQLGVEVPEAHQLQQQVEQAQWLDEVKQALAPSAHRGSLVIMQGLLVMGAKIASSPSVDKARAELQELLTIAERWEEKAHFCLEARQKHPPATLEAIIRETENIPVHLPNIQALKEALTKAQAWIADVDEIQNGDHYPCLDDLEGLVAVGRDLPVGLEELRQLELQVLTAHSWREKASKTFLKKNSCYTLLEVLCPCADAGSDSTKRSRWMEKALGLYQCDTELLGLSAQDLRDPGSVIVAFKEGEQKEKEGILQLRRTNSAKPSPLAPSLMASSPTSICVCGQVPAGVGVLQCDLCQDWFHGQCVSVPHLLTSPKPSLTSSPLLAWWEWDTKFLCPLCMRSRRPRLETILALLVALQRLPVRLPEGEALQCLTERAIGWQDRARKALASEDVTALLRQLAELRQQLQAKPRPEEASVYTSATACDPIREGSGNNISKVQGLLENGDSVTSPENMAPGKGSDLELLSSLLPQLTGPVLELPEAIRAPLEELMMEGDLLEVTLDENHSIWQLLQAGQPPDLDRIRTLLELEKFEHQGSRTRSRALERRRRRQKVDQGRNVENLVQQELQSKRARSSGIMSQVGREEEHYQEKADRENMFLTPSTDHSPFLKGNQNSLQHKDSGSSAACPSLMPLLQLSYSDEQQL

Each target was assayed with CNC(=O)C1=CC=CC=C1NC2=NC(=NC=C2Cl)NC3=C(C=C(C=C3)N4CCOCC4)OC (assay: log2 fold change, soluble protein after heating vs DMSO (PISA); higher = thermal stabilisation; K562 cells, 10 uM, 30 min; active = over 0.2 and 3.5 SD of the protein, either way, in both replicates (recomputed)).
Procedure, shortened: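 Soluble protein was defined as the supernatant after 21,000xg for 90 min. It came from K562 cells at 2×10^6 cells/mL given 10 μM compound for 30 min, heated in aliquots for 3 min across 48°C-58°C, pooled, and extracted in PBS with 0.5% NP-40 at 4°C, and was quantified by TMTpro 16plex LC-MS/MS with equalised channel sums. Thermal stability against control samples, from duplicates, is reported as log2 fold change.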
LTV1 (UniProt Q96GA3) gave a log2 fold change of 0.083. LMNB1 (UniProt P20700) was tested, and the log2 fold change was 0.007. LNPK (UniProt Q9C0E8) gave a log2 fold change of 0.012. LDAH isoform 2 (UniProt Q9H6V9) gave a log2 fold change of -0.001. IL27RA (UniProt Q6UWB1) gave a log2 fold change of 0.056. In the case of KIF2C (UniProt Q99661), the log2 fold change was -0.017. For LAMP2 (UniProt P13473), the log2 fold change was 0.105. Target LMNB2 (UniProt Q03252) has a log2 fold change of 0.027. Work on MAP1LC3B2 (UniProt A6NCE7) yielded a log2 fold change of 0.026. In the case of METAP1D (UniProt Q6UB28), the log2 fold change was 0.036. Target LIMD1 (UniProt Q9UGP4) has a log2 fold change of -0.029. With MED17 (UniProt Q9NVC6) the log2 fold change was -0.049. With KIF3A (UniProt Q9Y496) the log2 fold change was 0.085. IKZF1 (UniProt Q13422) was tested, and the log2 fold change was -0.042. With KSR1 (UniProt Q8IVT5) the log2 fold change was -0.061. In the case of MAIP1 (UniProt Q8WWC4), the log2 fold change was 0.002. In the case of LPGAT1 (UniProt Q92604), the log2 fold change was 0.073. For LTO1 (UniProt Q8WV07), the log2 fold change was 0.01. For LARP4 isoform 4 (UniProt Q71RC2), the log2 fold change was 0.047. IMMP1L (UniProt Q96LU5) was tested, and the log2 fold change was -0.01. Target LRBA (UniProt P50851) has a log2 fold change of -0.012. LMBRD2 (UniProt Q68DH5) was tested, and the log2 fold change was -0.014. MAP2K2 (UniProt P36507) gave a log2 fold change of -0.138. Target ITM2B (UniProt Q9Y287) has a log2 fold change of 0.06. Work on IPO13 (UniProt O94829) yielded a log2 fold change of 0.001. ILRUN (UniProt Q9H6K1) gave a log2 fold change of 0.023. Work on IRF2BPL (UniProt Q9H1B7) yielded a log2 fold change of 0.032. For LDLR (UniProt P01130), the log2 fold change was 0.003. For LUC7L3 (UniProt O95232), the log2 fold change was -0.314 (active). For MAP2K7 isoform 4 (UniProt O14733), the log2 fold change was -0.04. For MDC1 (UniProt Q14676), the log2 fold change was -0.162. For MAP2K1 (UniProt Q02750), the log2 fold change was -0.053. Target MARK3 (UniProt P27448) has a log2 fold change of -0.367. With KIF21A isoform 4 (UniProt Q7Z4S6) the log2 fold change was 0.001. LEMD3 (UniProt Q9Y2U8) gave a log2 fold change of 0.068. In the case of KDM5D isoform 3 (UniProt Q9BY66), the log2 fold change was 0.026. IK (UniProt Q13123) showed a log2 fold change of -0.036. With KLC2 (UniProt Q9H0B6) the log2 fold change was -0.017. In the case of INPP5B (UniProt P32019), the log2 fold change was -0.007.
